In the library only some 19% were active in any assay of this set; here they are far more common.
HT1080 IDH1KD tx: qHTS for induction of synthetic lethality in tumor cells producing 2HG: qHTS for the HT-1080-IDH1KD cell line; HT-1080 IDH1 knockdown viability, ATP luminescence, 48 h; 360,000 compounds, 2% hits; Potency, µM (doses to about 46.1 µM), without a hit: top-dose activity, negative = toxicity, most hits filed as cytotoxic;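 further: potency means the concentration at half of the fitted maximal effect; 0% = DMSO wells and -100% = cell-free medium wells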
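In this qHTS, HT-1080 cells depleted of IDH1 are exposed for 48 h at 37 °C to compound titrations. Toxicity is scored from CellTiter-Glo luminescence, with DMSO as full viability and medium alone as none.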
ELG1 repair inh: qHTS screen for small molecules that inhibit ELG1-dependent DNA repair in human embryonic kidney (HEK293T) cells expressing luciferase-tagged ELG1; 330,000 compounds, 2.3% hits; Potency, µM (top dose mostly 46.1 µM), for the others: at the highest dose activity change, negative = inhibition, most hits filed as inhibitors; HEK293T ELG1-luciferase reporter, luminescence, 16 h; DNA damage induced by 5-fluorouridine; further: potency means the concentration at half of the fitted maximal effect; nearly all actives have a fitted effect of over 55% in size
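Luminescence from the luciferase reporter, measured 30 min after ONE-Glo reagent at room temperature, was the read-out. Beforehand, 2,000 cells per well were exposed for 16 hr at 37 °C to 5-fluorouridine together with compound or vehicle.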
TDP1 cell noCPT: qHTS for Inhibitors of human tyrosyl-DNA phosphodiesterase 1 (TDP1): qHTS in cells in absence of CPT; DT40 Tdp1-/- hTDP1 cells, no CPT, ATP luminescence, 48 h; Potency, µM (doses to about 46.2 µM), without a hit: top-dose activity change, negative = growth inhibition, usual class: inhibitors; 420,000 compounds, 15% hits; AID 686978, 2013; further: potency means the concentration at half of the fitted maximal effect; nearly all actives have a fitted effect of over 55% in size
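Chicken DT40 Tdp1-/- cells stably complemented with human TDP1 were seeded at 400 cells/well with DMSO in place of 20 nM camptothecin. After compound pinning, cells grew at least 48 hr at 37 °C; viability read by CellTiter-Glo luminescence.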
TDP1 cell CPT: qHTS for Inhibitors of human tyrosyl-DNA phosphodiesterase 1 (TDP1): qHTS in cells in presence of CPT; chicken DT40 Tdp1-/-;hTDP1 cells + 20 nM CPT, ATP luminescence, 48 h; Potency, µM (doses to about 46.2 µM), without a hit: at the highest dose activity change, negative = growth inhibition, usual class: inhibitors; 420,000 compounds, 12% hits; further: potency means the concentration at half of the fitted maximal effect; nearly all actives have a fitted effect of over 55% in size
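Chicken DT40 Tdp1-/- cells stably complemented with human TDP1 were seeded at 400 cells/well in medium containing 20 nM camptothecin, exposed to pin-transferred compounds, and grown at 37 °C for at least 48 hr. Viability was read as ATP luminescence.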
HT1080NT lethal: qHTS for induction of synthetic lethality in tumor cells producing 2HG: qHTS for the HT-1080-NT fibrosarcoma cell line; 360,000 compounds, 1.6% hits; Potency, µM (highest dose often 46.1 µM), for inactives: at the top dose activity, negative = less viability, most hits filed as cytotoxic; HT-1080-NT fibrosarcoma viability, CellTiter-Glo ATP luminescence, 48 h;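 further: NT is the 2HG producing partner of a matched IDH1 knockdown line; potency means the concentration at half of the fitted maximal effect; 0% = DMSO-treated cells and -100% = media-only wells without cells; nearly all actives have a fitted effect of over 55% in size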
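750 cells/well, RPMI + 5% FBS; 2 h settle, compound pin-transfer, 48 h at 37 degrees C. CellTiter-Glo 10 min RT, luminescence. Normalized to DMSO and media-only wells.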
IL-1B inflam inh: qHTS for Inhibitors of Inflammasome Signaling: IL-1-beta AlphaLISA Primary Screen | THP-1 LPS/ATP IL-1B secretion, AlphaLISA, 16 h; hits give low values | activity change, % at 57.5 µM | 360,000 compounds, 4.7% hits | AID 743279, 2014; in the data active means activity change below about -50%; inconclusive means mostly about -30% to -49%
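THP-1 cells pretreated 1 hr with compounds (up to 57.5 uM final), then stimulated with LPS (250 ng/mL final) plus ATP (1.25 mM final); secreted IL-1B measured by AlphaLISA after 16 hr, decreased signal indicating inhibition.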
ELG1 FLuc counter: qHTS screen for small molecules that inhibit ELG1-dependent DNA repair: Hit Confirmation in Cell-Based Luciferin Assay; shares compounds with ELG1 repair inh; cell-free firefly luciferase luminescence counter-screen, ViewLux; Potency, µM (highest dose often 46.1 µM), without a hit: top-dose activity change, negative = inhibition, actives largely listed as inhibitors; 350 compounds, 3% hits; AID 624247, 2012; further: potency means the concentration at half of the fitted maximal effect
ELG1 Luc conf: HTS assay for small molecules that inhibit ELG1-dependent DNA repair in human embryonic kidney (HEK293T) cells expressing luciferase-tagged ELG1: Hit Confirmation; shares compounds with ELG1 repair inh; HEK293T ELG1-luciferase levels, luminescence; cells co-treated with 5-fluorouridine; Potency, µM (top dose mostly 46.1 µM), inactives show top-dose activity change, negative = inhibition, hits mostly inhibitors; 670 compounds, 68% hits; further: potency means the concentration at half of the fitted maximal effect; nearly all actives have a fitted effect of over 55% in size
Target sequence (Q96QE3 whole entry, looked up): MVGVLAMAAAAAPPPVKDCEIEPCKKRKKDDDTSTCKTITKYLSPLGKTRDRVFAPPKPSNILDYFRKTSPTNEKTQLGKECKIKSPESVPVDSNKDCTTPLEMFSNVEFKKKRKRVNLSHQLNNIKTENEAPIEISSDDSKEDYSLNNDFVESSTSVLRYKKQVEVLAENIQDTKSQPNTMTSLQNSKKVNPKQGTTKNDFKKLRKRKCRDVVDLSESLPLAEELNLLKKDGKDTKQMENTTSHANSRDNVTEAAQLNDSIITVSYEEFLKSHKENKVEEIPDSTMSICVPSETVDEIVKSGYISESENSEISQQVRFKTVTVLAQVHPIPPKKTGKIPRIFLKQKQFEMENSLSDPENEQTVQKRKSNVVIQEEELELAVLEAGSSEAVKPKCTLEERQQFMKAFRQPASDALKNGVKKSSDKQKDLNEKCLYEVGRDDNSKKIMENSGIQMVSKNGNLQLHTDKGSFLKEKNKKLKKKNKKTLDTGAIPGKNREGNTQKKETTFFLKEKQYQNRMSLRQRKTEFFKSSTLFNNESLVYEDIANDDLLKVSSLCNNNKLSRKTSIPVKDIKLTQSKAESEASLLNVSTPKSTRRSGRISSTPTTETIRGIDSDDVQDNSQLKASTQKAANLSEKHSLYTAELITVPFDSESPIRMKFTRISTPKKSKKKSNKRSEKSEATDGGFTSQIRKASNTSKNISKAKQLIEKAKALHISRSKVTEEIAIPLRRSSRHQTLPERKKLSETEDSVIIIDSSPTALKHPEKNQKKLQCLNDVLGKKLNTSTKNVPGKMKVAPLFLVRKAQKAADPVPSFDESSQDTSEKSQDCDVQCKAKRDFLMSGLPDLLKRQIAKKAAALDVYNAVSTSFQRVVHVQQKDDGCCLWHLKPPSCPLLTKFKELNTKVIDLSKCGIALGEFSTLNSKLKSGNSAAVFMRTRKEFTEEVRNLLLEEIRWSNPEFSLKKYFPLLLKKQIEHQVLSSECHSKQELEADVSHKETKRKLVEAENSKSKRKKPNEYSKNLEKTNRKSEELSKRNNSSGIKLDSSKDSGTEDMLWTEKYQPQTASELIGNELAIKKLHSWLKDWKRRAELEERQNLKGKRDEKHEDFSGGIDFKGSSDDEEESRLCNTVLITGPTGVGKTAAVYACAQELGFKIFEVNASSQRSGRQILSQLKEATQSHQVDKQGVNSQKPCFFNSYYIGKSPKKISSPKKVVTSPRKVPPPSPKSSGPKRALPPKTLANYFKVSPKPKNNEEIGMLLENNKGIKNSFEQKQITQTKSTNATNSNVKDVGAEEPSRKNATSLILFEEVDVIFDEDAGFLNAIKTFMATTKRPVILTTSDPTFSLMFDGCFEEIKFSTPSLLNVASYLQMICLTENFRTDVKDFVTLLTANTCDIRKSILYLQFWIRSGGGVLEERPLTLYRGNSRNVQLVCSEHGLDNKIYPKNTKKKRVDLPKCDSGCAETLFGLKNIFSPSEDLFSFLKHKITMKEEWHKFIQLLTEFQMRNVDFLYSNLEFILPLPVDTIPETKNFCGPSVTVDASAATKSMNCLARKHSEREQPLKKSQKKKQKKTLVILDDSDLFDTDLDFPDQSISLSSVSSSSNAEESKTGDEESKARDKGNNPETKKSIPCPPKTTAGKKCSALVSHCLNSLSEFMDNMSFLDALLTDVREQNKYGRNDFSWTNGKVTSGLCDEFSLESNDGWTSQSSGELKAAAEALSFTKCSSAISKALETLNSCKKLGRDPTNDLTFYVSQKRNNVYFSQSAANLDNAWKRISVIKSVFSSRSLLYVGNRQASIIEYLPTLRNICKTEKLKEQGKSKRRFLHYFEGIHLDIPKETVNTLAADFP
ELG1-Luc MMS: inhibits ELG1-dependent repair under MMS stimulation in HEK293T cells | shares compounds with ELG1 repair inh | 670 compounds, 53% hits | Potency, µM (series often up to 46.1 µM), inactives show at the top dose activity change, negative = inhibition, usual class: inhibitors | HEK293T luciferase-tagged ELG1 level, MMS stimulated; further: potency means the concentration at half of the fitted maximal effect; nearly all actives have a fitted effect of over 60% in size
ELG1 5FU viab: qHTS screen for small molecules that inhibit ELG1-dependent DNA repair: Hit Confirmation with 5FU Viability; 670 tested, under 10 active; AID 624250, 2012; shares compounds with ELG1 repair inh; Potency, µM (titrated, usually from 46.1 µM), without a hit: at the top dose activity change, negative = viability loss, usual class: cytotoxic; cell viability with 5-FU, ELG1-dependent repair;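 further: ELG1-luc HEK293T cells cotreated with 5-fluorouridine at 10 µM final; potency means the concentration at half of the fitted maximal effect; viability measured 16 h after compound addition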
ELG1 MMS cell: qHTS screen for small molecules that inhibit ELG1-dependent DNA repair: Hit Confirmation with MMS Viability; shares compounds with ELG1 repair inh; Cell viability with MMS, ELG1-dependent DNA repair; Potency, µM (top dose mostly 46.1 µM), inactives show at the top dose activity change, negative = viability loss, hits mostly cytotoxic; 670 compounds, 33% hits; AID 624251, 2012;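 further: ELG1-luc HEK293T cells co-treated with 10 µM MMS; potency means the concentration at half of the fitted maximal effect; viability read 16 h after compound addition; nearly all actives have a fitted effect of over 60% in size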
ELG1 unstim viab: qHTS screen for small molecules that inhibit ELG1-dependent DNA repair: Hit Confirmation with Unstimulated Viability Assay; AID 624252, 2012; shares compounds with ELG1 repair inh; 900 compounds, 8% hits; cell viability counter-screen, unstimulated, luminescence; Potency, µM (top dose mostly 45.9 µM), without a hit: at the top dose activity change, negative = loss of viability, most hits filed as cytotoxic;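 further: potency means the concentration at half of the fitted maximal effect; compound exposure lasted 16 hours before reading; nearly all actives have a fitted effect of over 55% in size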
FLuc enzyme: qHTS screen for small molecules that inhibit ELG1-dependent DNA repair: Hit Confirmation in Biochemical Luciferin Assay. shares compounds with ELG1 repair inh. purified firefly luciferase, luminescence counter-screen. Potency, µM (highest dose often 57.5 µM), without a hit: top-dose activity, negative = inhibition, hits mostly inhibitors. 350 compounds, 10% hits. AID 624253, 2012; further: potency means the concentration at half of the fitted maximal effect
An asterisk follows results filed as active; ? = inconclusive; nt = no result shown; [ ] = another dose, or the depositor's remark. Unless noted, the call rests on the fitted dose curve; in most records, active means well fitted curve in the direction sought with a large enough effect; inconclusive means small, poorly fitted or top-dose-only effect, or another doubt; inactive means no such curve, though single readings can be large; an effect the other way counts as inactive or inconclusive. Unless noted, on the % scale 0 is the no-effect control and ±100 the full control effect.

SMILES | HT1080 IDH1KD tx | ELG1 repair inh | TDP1 cell noCPT | TDP1 cell CPT | HT1080NT lethal | IL-1B inflam inh | ELG1 Luc conf | ELG1-Luc MMS | ELG1 5FU viab | ELG1 MMS cell | ELG1 unstim viab | others
Cc1ccc(NC(=O)c2cccc(OCc3c(C)noc3C)c2)c(C)c1 | -13% | -29% | -16% | -10% | -11% | -14 | nt | nt | nt | nt | nt
CCOC(=O)N1CCN(C(=O)c2cnn3c(C(F)F)cc(-c4ccc(C)cc4)nc23)CC1 | 4% | 3.7µM* | ? | ? | 1% | -25 | 3.5µM* | 5% | ? | -8% | ?
CN(c1ncnc(N)c1[N+](=O)[O-])C1CCCCC1 | -1% | 1.8µM* | ? | ? | 3% | ? | 3.1µM* | 13µM* | -8% | -5% | ?
Cc1nc2sccn2c(=O)c1S(=O)(=O)NCC1CCN(Cc2ccccc2Cl)CC1 | -5% | -2% | 10% | -14% | 4% | -7 | nt | nt | nt | nt | nt
CCC(NS(=O)(=O)c1ccc(C)cc1)C(=O)N1CCOCCOCCOCCOCC1 (stereo not drawn) | 7% | 3% | -1% | 7% | 9% | 9 | nt | nt | nt | nt | nt
OC(CNCc1ccccc1)(c1ccccc1)c1ccccc1 | -12% | 2% | ? | -24% | -2% | -10 | nt | nt | nt | nt | nt
Cc1ccccc1-c1nnc(SCC(=O)Nc2cccnc2Cl)o1 | 23µM* | ? | 16µM* | 13µM* | 18µM* | 15 | nt | nt | nt | nt | 25µM*
COc1ccc(OC)c(C(=O)N2CCc3c(cnc(C)c3CNS(=O)(=O)N(C)C)C2)c1 | nt | nt | -11% | 6%[9.04 µM] | nt | nt | nt | nt | nt | nt | nt
COc1ccc(-c2nn(-c3ccccc3)cc2/C=C/C(=O)N2CCOCC2)cc1OC | -13% | 1.5µM* | ? | ? | -15% | ? | 1.4µM* | -16% | ? | -10% | ?
C=CCC(O)(CC=C)CNC(=O)c1ccc(OC)c(OC2CCN(C(C)=O)CC2)c1 | -1% | -1% | 19% | 1% | 2% | 0 | nt | nt | nt | nt | nt
COc1ccc(Cn2c(O)c(C=Nc3ccccc3C(=O)O)c3ccccc3c2=O)cc1 | -6% | 4.1µM* | 10µM* | 15µM* | -6% | 24 | 3.5µM* | 2.5µM* | -14% | 2.8µM* | ?
COc1cc2cnc(-c3ccccc3)c(C(=O)c3ccc(OCc4ccccc4)cc3)c2cc1OC | -3% | 2.6µM* | ? | ? | 1% | -22 | 10µM* | 13µM* | ? | 11µM* | 0%
COc1ccc(NC(=O)c2ccc3c(SCC(=O)O)c4c(nc3c2)CCCC4)cc1OC | nt | nt | 1% | 6% | nt | nt | nt | nt | nt | nt | nt
c1ccc2c(c1)CCN(c1nc(CN3CCOCC3)nc3sc4c(c13)CCCC4)C2 | -22% | 10µM* | 16µM* | 23µM* | -15% | -51* | 10µM* | ? | ? | -19% | -20% | ELG1 FLuc counter=-11%;FLuc enzyme=-2%
COCCn1c(Cc2ccccc2)nnc1SCC(=O)Nc1oc(C)c2c(C)n[nH]c(=O)c12 | 13% | 16% | 0% | 0% | 7% | 8 | nt | nt | nt | nt | nt
Cc1ccc2nsnc2c1S(=O)(=O)N(Cc1cc2cccc(C)c2[nH]c1=O)CC1CCCO1 (stereo not drawn) | -1% | 2.3µM* | ? | ? | 3% | 1 | ? | 7.9µM* | 5% | -16% | ?
COc1cccc(-c2cncnc2Nc2ccccc2)c1 | nt | nt | ? | -26% | nt | nt | nt | nt | nt | nt | nt
O=C(OCC(=O)N1CCc2ccccc2C1)c1c(F)cccc1Cl | -1% | ? | ? | -24% | 11% | -17 | nt | nt | nt | nt | -3%

Screening data: PubChem, National Center for Advancing Translational Sciences (NCATS)
